According to PubChem BioAssay AID1159580 (chemical genetic matrix, 2015):
Several values for one entry are separate records, joined by “and”; a condition that tells them apart may be missing. Equal values may be shown once. Out of some 5,500 compounds screened, about 2,000 (36%) were called active. Inconclusive results (about 18%) are left out. No stated cut-off is given here; in the data, active means normalized growth mostly below about 0.91 (no sharp cut-off); inconclusive means no clear call, values can overlap the other calls; inactive means mostly above about 0.92. The list shows a part of the results.

Assay: chemical genetic growth profiling, strain panel (AID 1159580);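 further: tested at 20 µM; growth read once vehicle control cultures reached saturation at 30 °C; 1 = growth at the plate median or of vehicle wells; lower values mean less growth of the strain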
Conditions: S. cerevisiae deletion strains, growth OD

Measured: normalized growth

CC12CCC(CC1)C(C)(C)O2
inactive: locus YAL013W, strain DEP1, active compounds read low 1 | locus YAL021C, strain ccr4, active compounds read low 0.963 | locus YAL026C, strain drs2, active compounds read low 0.973 | locus YAL030W, strain snc1, active compounds read low 0.998 | locus YBL061C, strain skt5, active compounds read low 0.967 | locus YBR009C, strain hhf1, active compounds read low 0.994 | locus YBR021W, strain FUR4, active compounds read low 1.02 | locus YBR023C, strain chs3, active compounds read low 0.974 | locus YBR171W, strain sec66, active compounds read low 0.966 | locus YBR229C, strain ROT2, active compounds read low 1 | locus YBR231C, strain swc5, active compounds read low 1.02 | locus YBR279W, strain paf1, active compounds read low 0.988 | locus YCL011C, strain gbp2, active compounds read low 0.974 | locus YCL016C, strain dcc1, active compounds read low 0.986 | locus YCL029C, strain bik1, active compounds read low 1.01 | locus YCL061C, strain MRC1, active compounds read low 0.968 | locus YCL069W, strain vba3, active compounds read low 0.977 | locus YCR088W, strain abp1, active compounds read low 0.985 | locus YDL005C, strain med2, active compounds read low 0.975 | locus YDL035C, strain GPR1, active compounds read low 0.999 | locus YDL040C, strain nat1, active compounds read low 0.997 | locus YDL074C, strain BRE1, active compounds read low 1.02 | locus YDL101C, strain DUN1, active compounds read low 1 | locus YDL185W, strain tfp1, active compounds read low 1.01 | locus YDL192W, strain arf1, active compounds read low 1.02 | locus YDR001C, strain nth1, active compounds read low 0.995 | locus YDR069C, strain doa4, active compounds read low 0.966 | locus YDR101C, strain arx1, active compounds read low 0.996 | locus YDR137W, strain rgp1, active compounds read low 1.04 | locus YDR150W, strain NUM1, active compounds read low 1 | locus YDR159W, strain sac3, active compounds read low 1.01 | locus YDR162C, strain NBP2, active compounds read low 0.978 | locus YDR195W, strain ref2 0.982 | locus YDR297W, strain sur2, active compounds read low 0.985 | locus YDR318W, strain mcm21, active compounds read low 1.02 | locus YDR334W, strain swr1, active compounds read low 0.974 | locus YDR335W, strain msn5, active compounds read low 0.985 | locus YDR388W, active compounds read low 1.02 | locus YDR392W, strain spt3, active compounds read low 0.935 | locus YDR502C, strain sam2, active compounds read low 1.01 | locus YEL003W, strain gim4, active compounds read low 0.989 | locus YEL037C, strain rad23, active compounds read low 0.97 | locus YEL061C, strain CIN8 (second series), active compounds read low 0.98 | locus YEL061C, strain CIN8, active compounds read low 1 | locus YER015W, strain faa2, active compounds read low 0.979 | locus YER016W, strain bim1, active compounds read low 0.992 | locus YER110C, active compounds read low 1.02 | locus YER111C, strain swi4, active compounds read low 0.97 | locus YER155C, strain BEM2 (second series), active compounds read low 0.977 | locus YER155C, strain BEM2, active compounds read low 1.01 | locus YER167W, strain BCK2, active compounds read low 1 | locus YFR010W, strain ubp6, active compounds read low 0.967 | locus YGL078C, strain dbp3, active compounds read low 1.03 | locus YGL086W, strain mad1, active compounds read low 0.986 | locus YGL167C, strain pmr1, active compounds read low 0.979 | locus YGL173C, strain kem1, active compounds read low 0.971 | locus YGL227W, strain vid30, active compounds read low 0.986 | locus YGL240W, strain doc1, active compounds read low 0.997 | locus YGL248W, strain PDE1, active compounds read low 1.01 | locus YGL253W, strain hxk2, active compounds read low 0.963 | locus YGR078C, strain PAC10, active compounds read low 1 | locus YGR135W, strain pre9, active compounds read low 1.06 | locus YGR229C, strain SMI1, active compounds read low 0.999 | locus YGR252W, strain gcn5, active compounds read low 1.04 | locus YHR013C, strain ard1, active compounds read low 0.967 | locus YHR027C, strain rpn1, active compounds read low 0.984 | locus YHR030C, strain SLT2, active compounds read low 1.01 and 0.978 | locus YHR079C, strain IRE1 (second series), active compounds read low 1.01 | locus YHR079C, strain IRE1, active compounds read low 0.993 | locus YHR094C, strain hxt1, active compounds read low 1.02 | locus YHR129C, strain ARP1, active compounds read low 1.01 | locus YHR142W, strain chs7, active compounds read low 0.979 | locus YHR200W, strain rpn10, active compounds read low 1.01 | locus YIL066C, strain RNR3, active compounds read low 0.998 | locus YIL073C, strain SPO22, active compounds read low 1 | locus YIL125W, strain kgd1, active compounds read low 1.02 | locus YIR030C, strain dcg1, active compounds read low 1.03 | locus YJL092W, strain hpr5, active compounds read low 0.954 | locus YJL095W, strain BCK1 (second series), active compounds read low 0.97 | locus YJL095W, strain BCK1, active compounds read low 1.03 and 0.991 | locus YJL115W, strain asf1, active compounds read low 0.982 | locus YJL129C, strain trk1, active compounds read low 0.966 | locus YJL134W, strain LCB3, active compounds read low 1 | locus YJL154C, strain vps35, active compounds read low 0.984 | locus YJL164C, strain tpk1, active compounds read low 0.988 | locus YJL166W, strain qcr8, active compounds read low 0.996 | locus YJL168C, strain set2, active compounds read low 1.04
